# Test system: ROS1
# Conditions: concentration: 1 μM, replicates: in singlicate; n = 1
# 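Also: KINOMEscan kinase panel screen.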
row,Structure (SMILES),%Inh [%]
1,O=C(Nc1n[nH]c2nc(-c3ccco3)c(Br)cc12)C1CCN(Cc2ccccc2)C1.O=C(O)[C@H](O)[C@@H](O)C(=O)O (centres unmarked) [SB-742034],5
2,Cn1cnc2c(N)ncnc21 [SKF-97623],0
3,COc1ccc(Nc2nccc(-c3ccc(NC(=O)c4cc5cc(F)ccc5[nH]4)cc3)n2)cc1 [GSK1229496],26
4,CNC(=O)c1ccc(C)c(-n2c(C)cc(OCc3ccc(F)cc3F)c(Br)c2=O)c1,15
5,Nc1nccc(-c2c(-c3ccc(F)cc3)ncn2C2CCN(Cc3ccccc3)CC2)n1 [SB-219980],10
6,Cc1ccc(NC(=O)Nc2ccccc2)cc1-c1ccc(C(=O)Nc2ccncc2)cc1 [GSK1398471],0
7,Fc1ccc(-c2nc[nH]c2-c2ccncc2)cc1 [SB-217360],5
8,CC(C)c1cc(-c2ccc3c(N)n[nH]c3c2)nc(N)n1 [GSK2250882],23
9,Fc1ccc(-c2nc3n(c2-c2ccncc2)CCS3)cc1 [GI98581],3
10,CCc1ccc(-c2ccc3c(c2)-c2n[nH]cc2S(=O)(=O)N3C)cc1,0
11,COc1ccc(CSc2nnc(-c3ccc4c(c3)CCO4)o2)cc1,0
12,CSc1ccc(-c2nc3n(c2-c2ccncc2)CCC3)cc1 [SKF-105561],6
13,COc1cccc(NC(=O)Nc2ccc(C)c(-c3ccc(C(=O)Nc4ccncc4)cc3)c2)c1 [GSK1398474],0
14,O=c1cc(N2CCOCC2)nc2n(Cc3cccc(Cl)c3Cl)c3ccccc3n12 [GSK2299009],38
15,COC(=O)c1cccc(NC(=O)NC2CCN(c3ccnc(Nc4ccc(F)cc4)n3)C2)c1 (centres unmarked) [GSK1379725],0
16,O=C(Nc1n[nH]c2nc(-c3cccs3)c(Br)cc12)C1CC1 [SB-735297],6
17,CC(=O)c1c(C)c2cnc(Nc3ccc(N4CCNCC4)cn3)nc2n(C2CCCC2)c1=O,0
18,CN1c2ccc(-c3ccc(C(N)=O)cc3)cc2-c2[nH]ncc2S1(=O)=O,0
19,CNc1cc(-c2ccc3c(N)n[nH]c3c2)nc(N)n1 [GSK2224810],17

row,Structure (SMILES),%Inh [%]
1,Cn1cncc1C(=O)NC1CCN(c2ccnc(Nc3ccc(F)cc3)n2)C1 (centres unmarked) [GSK1379717],0
2,Cn1cncc1-c1cc2c(Nc3ccc(OCc4ccccc4)cc3)ncnc2cn1 [GW281179],13
3,COc1ccc(-c2coc3ccc(-c4nnc(C)o4)cc23)cc1,0
4,Cc1ccc(NC(=O)Nc2ccc(Cl)cc2)cc1-c1ccc(C(=O)Nc2ccncc2)cc1 [GSK1398472],0
5,CC(=O)c1c(C)c2cnc(Nc3ccn(C)n3)nc2n(C2CCCC2)c1=O,4
6,COc1ccc(Nc2nccc(N3CCC(NC(=O)c4cc5ccccc5s4)C3)n2)cc1 (centres unmarked) [GSK1379738],0
7,Cc1nccc(-c2c(-c3ccc(F)cc3)ncn2CCCN2CCOCC2)n1.Cl [SB-282975],23
8,CC[C@@H]1CO[C@H](C(=O)Nc2ccccc2)CN1c1cc(-c2ccc3c(N)n[nH]c3c2)nc(NC)n1 [GSK2376236],24
9,NS(=O)(=O)c1cccc(N/C=C2\C(=O)Nc3ccc(S(=O)(=O)Cc4c(Cl)cccc4Cl)cc32)c1 [GSK398099],0
10,Nc1cccc(-c2ccc3c(N)n[nH]c3c2)n1 [GSK2192730],0
11,CCCCc1nn2ncccc2c1-c1ccnc(NC2CC2)n1 [GW684374],8
12,CNc1nc(-c2ccc3c(N)n[nH]c3c2)cc(N2C[C@@H](C(=O)NC3CCCCC3)OC[C@H]2C)n1 [GSK2375584],19
13,COc1cccc(C2=C(Nc3cc(Cl)c(O)c(Cl)c3)C(=O)NC2=O)c1 [SB-390767],0
14,COc1ccc(CSc2nnc(-c3ccc4ncsc4c3)o2)cc1C(F)(F)F,0
15,Cc1c(Cn2c(C)c(C)n3c(=O)cc(N4CCOCC4)nc23)cccc1C(F)(F)F [GSK2328680],19
16,CNc1nc(-c2ccc3c(N)n[nH]c3c2)cc(N2C[C@@H](C(=O)Nc3ccccc3)CC[C@H]2C)n1 [GSK2298859],36
17,Cc1ccccc1-c1cc(-c2c[nH]nc2-c2ccccn2)ccn1 [GW680061],0
18,COc1ccc(Nc2nccc(NCCNC(=O)Nc3cc(C)ccc3C)n2)cc1 [GSK1379899],5

# Test system: RPS6KA4(Kin.Dom.1-N-terminal)
# Conditions: concentration: 1 μM, replicates: in singlicate; n = 1
row,Structure (SMILES),%Inh [%]
1,O=C(Nc1n[nH]c2nc(-c3ccco3)c(Br)cc12)C1CCN(Cc2ccccc2)C1.O=C(O)[C@H](O)[C@@H](O)C(=O)O (centres unmarked) [SB-742034],11
2,Cn1cnc2c(N)ncnc21 [SKF-97623],0
3,COc1ccc(Nc2nccc(-c3ccc(NC(=O)c4cc5cc(F)ccc5[nH]4)cc3)n2)cc1 [GSK1229496],0
4,CNC(=O)c1ccc(C)c(-n2c(C)cc(OCc3ccc(F)cc3F)c(Br)c2=O)c1,67
5,Nc1nccc(-c2c(-c3ccc(F)cc3)ncn2C2CCN(Cc3ccccc3)CC2)n1 [SB-219980],0
6,Cc1ccc(NC(=O)Nc2ccccc2)cc1-c1ccc(C(=O)Nc2ccncc2)cc1 [GSK1398471],3
7,Fc1ccc(-c2nc[nH]c2-c2ccncc2)cc1 [SB-217360],0
8,CC(C)c1cc(-c2ccc3c(N)n[nH]c3c2)nc(N)n1 [GSK2250882],13
9,Fc1ccc(-c2nc3n(c2-c2ccncc2)CCS3)cc1 [GI98581],35
10,CCc1ccc(-c2ccc3c(c2)-c2n[nH]cc2S(=O)(=O)N3C)cc1,2
11,COc1ccc(CSc2nnc(-c3ccc4c(c3)CCO4)o2)cc1,0
12,CSc1ccc(-c2nc3n(c2-c2ccncc2)CCC3)cc1 [SKF-105561],6
13,COc1cccc(NC(=O)Nc2ccc(C)c(-c3ccc(C(=O)Nc4ccncc4)cc3)c2)c1 [GSK1398474],18
14,O=c1cc(N2CCOCC2)nc2n(Cc3cccc(Cl)c3Cl)c3ccccc3n12 [GSK2299009],24
15,COC(=O)c1cccc(NC(=O)NC2CCN(c3ccnc(Nc4ccc(F)cc4)n3)C2)c1 (centres unmarked) [GSK1379725],0
16,O=C(Nc1n[nH]c2nc(-c3cccs3)c(Br)cc12)C1CC1 [SB-735297],0
17,CC(=O)c1c(C)c2cnc(Nc3ccc(N4CCNCC4)cn3)nc2n(C2CCCC2)c1=O,15
18,CN1c2ccc(-c3ccc(C(N)=O)cc3)cc2-c2[nH]ncc2S1(=O)=O,17
19,CNc1cc(-c2ccc3c(N)n[nH]c3c2)nc(N)n1 [GSK2224810],0

row,Structure (SMILES),%Inh [%]
1,Cn1cncc1C(=O)NC1CCN(c2ccnc(Nc3ccc(F)cc3)n2)C1 (centres unmarked) [GSK1379717],0
2,Cn1cncc1-c1cc2c(Nc3ccc(OCc4ccccc4)cc3)ncnc2cn1 [GW281179],9
3,COc1ccc(-c2coc3ccc(-c4nnc(C)o4)cc23)cc1,13
4,Cc1ccc(NC(=O)Nc2ccc(Cl)cc2)cc1-c1ccc(C(=O)Nc2ccncc2)cc1 [GSK1398472],7
5,CC(=O)c1c(C)c2cnc(Nc3ccn(C)n3)nc2n(C2CCCC2)c1=O,0
6,COc1ccc(Nc2nccc(N3CCC(NC(=O)c4cc5ccccc5s4)C3)n2)cc1 (centres unmarked) [GSK1379738],15
7,Cc1nccc(-c2c(-c3ccc(F)cc3)ncn2CCCN2CCOCC2)n1.Cl [SB-282975],100
8,CC[C@@H]1CO[C@H](C(=O)Nc2ccccc2)CN1c1cc(-c2ccc3c(N)n[nH]c3c2)nc(NC)n1 [GSK2376236],10
9,NS(=O)(=O)c1cccc(N/C=C2\C(=O)Nc3ccc(S(=O)(=O)Cc4c(Cl)cccc4Cl)cc32)c1 [GSK398099],2
10,Nc1cccc(-c2ccc3c(N)n[nH]c3c2)n1 [GSK2192730],0
11,CCCCc1nn2ncccc2c1-c1ccnc(NC2CC2)n1 [GW684374],0
12,CNc1nc(-c2ccc3c(N)n[nH]c3c2)cc(N2C[C@@H](C(=O)NC3CCCCC3)OC[C@H]2C)n1 [GSK2375584],16
13,COc1cccc(C2=C(Nc3cc(Cl)c(O)c(Cl)c3)C(=O)NC2=O)c1 [SB-390767],5
14,COc1ccc(CSc2nnc(-c3ccc4ncsc4c3)o2)cc1C(F)(F)F,0
15,Cc1c(Cn2c(C)c(C)n3c(=O)cc(N4CCOCC4)nc23)cccc1C(F)(F)F [GSK2328680],1
16,CNc1nc(-c2ccc3c(N)n[nH]c3c2)cc(N2C[C@@H](C(=O)Nc3ccccc3)CC[C@H]2C)n1 [GSK2298859],22
17,Cc1ccccc1-c1cc(-c2c[nH]nc2-c2ccccn2)ccn1 [GW680061],5
18,COc1ccc(Nc2nccc(NCCNC(=O)Nc3cc(C)ccc3C)n2)cc1 [GSK1379899],8
